Source: PubChem BioAssay (EPA / NIEHS)
The source made the active and inactive calls. Rule for the calls: active = hit-call score of the fitted dose curve at least 0.9, where 1 is the maximum; inactive = score below 0.9.

Test: ATG_PXRE_CIS: Attagene CIS-FACTORIAL HepG2 Assay for human Pregnane X Receptor Element (PXRE) (AID 2282957)
Conditions: HepG2 Attagene CIS-FACTORIAL PXRE reporter, mRNA; actives raise or lower the signal
Description: ATG_CIS is a cell-based, multiplexed-readout assay that uses HepG2, a human liver cell line, with measurements taken at 24 hours after chemical dosing in a 24-well plate.ATG_PXRE_CIS is one of 52 assay component(s) measured or calculated from the ATG_CIS assay. It is designed to make measurements of mRNA induction, a form of inducible reporter, as detected with fluorescence intensity signals by Reverse transcription polymerase chain reaction (RT-PCR) and Capillary electrophoresis technology.Data from the assay component ATG_PXRE_CIS was analyzed into 1 assay endpoint. This assay endpoint, ATG_PXRE_CIS, was analyzed with bidirectional fitting relative to DMSO as the negative control and baseline of activity. Using a type of inducible reporter, measures of mRNA for gain or loss-of-signal activity can be used to understand the reporter gene at the transcription factor-level as they relate to the gene NR1I2. Furthermore, this assay endpoint can be referred to as a primary readout, because this assay has produced multiple assay endpoints where this one serves a reporter gene function. To generalize the intended target to other relatable targets, this assay endpoint is annotated to the nuclear receptor intended target family, where the subfamily is non-steroidal.
Human liver HepG2 cells are transiently transfected with multiple reporter transcription units (MRTUs) in 6-well plates using FuGene 6 reagent (Roche; 3 ml FuGene/1 mg DNA). The MRTU constructs are regulated by a cis-regulating element (promoter). […] A major difference between the CIS and TRANS system is that in CIS activities of endogenous TFs are measured, whereas the TRANS assay evaluates changes in activities of exogenous, chimeric NR-Gal4 proteins. […] At the end of 24 hour incubation, total RNA was isolated using TriZol reagent (Invitrogen). The isolated RNA is then reverse-transcribed using oligo(dT) primer and Mo-MLV reverse transcriptase (Invitrogen) with DNAse I (Ambion) treatment for 30 min. The one-tenth of the produced cDNA was amplified by PCR using Taq DNA polymerase (Invitrogen) and two reporter sequence-specific primers. The PCR products were fluorescently labeled by primer extension with 6-arboxyfluorescein (6-FAM) 5'-labeled reporter sequence-specific primer (2 min at 95 C, 20 s at 68 C and 10 min at 72 C) and these products were digested with 5U of HpaI (New England Biolabs) for 2h at 37 C. The fragments were purified using Qiaquick PCR columns (Qiagen), analyzed on an ABI 3130xL genetic analyzer (Applied Biosystems) with peak positions identified by using a set of X-rhodamine (ROX)-labeled MapMarker1000 molecular weight standards (BioVentures). The raw capillary electrophoresis data was processed using Attagraph software (Attagene).

Structure (SMILES) | AC50 | outcome
C[C@H]1C[C@@H]2[C@H]([C@@H](O)C[C@@]3(C)[C@H]2CC[C@]3(O)C(=O)CO)[C@@]2(C)C=CC(=O)C=C12 | 62.9 µM (active) | 
CC(C)C(C)(C)C(C)(C)C(C)(C)S | 4.43 µM (active) | 
O=c1[nH]nnc2ccccc12 |  | inactive
O=C1CCCCCCCCCCOCCCCO1 | 26.6 µM (active) | 
c1ccc2sc(SN(C3CCCCC3)C3CCCCC3)nc2c1 | 0.698 µM (active) | 
NCCOCCO |  | inactive
CCCCNC(=O)NS(=O)(=O)c1ccc(N)cc1 |  | inactive
CC(=O)O[C@H](CC(=O)[O-])C[N+](C)(C)C |  | inactive
CCCCNC(=O)NS(=O)(=O)c1ccc(C)cc1 |  | inactive
CCCCC(CC)COC(=O)/C=C\C(=O)OCC(CC)CCCC (stereo not given) | 4.85 µM (active) | 
C=C[C@@H](C)CCC=C(C)C |  | inactive
CN1Cc2c(N)cccc2C(c2ccccc2)C1 (stereo not given) | 6.9 µM (active) | 
C[C@H]1C[C@H]2[C@@H]3CCC4=CC(=O)C=C[C@]4(C)[C@@]3(F)[C@@H](O)C[C@]2(C)[C@@]1(O)C(=O)COP(=O)(O)O |  | inactive
CC(C)C1CCC(O)CC1 (stereo not given) |  | inactive
CC(C)=CCCC(C)=CCCC(C)=CCO | 4.26 µM (active) | 
O=C(O)c1snc(Cl)c1Cl | 26.8 µM (active) | 
CC(=O)Nc1ccc(C)cc1C |  | inactive
CCCCCC(CO)CCC (stereo not given) |  | inactive
Nc1ccc(S(N)(=O)=O)cc1 |  | inactive
C[Si](O[Si](C)(C)C)O[Si](C)(C)C | 13.4 µM (active) | 

Structure (SMILES) | AC50 | outcome
COc1ccc(OC)c(OC)c1 |  | inactive
CC(=O)[O][Al][O]C(C)=O | 6.49 µM (active) | 
COc1cc(C(C)(C)C)c(O)c(C(C)(C)C)c1 | 2.09 µM (active) | 
OCc1cccnc1 |  | inactive
CC(C)c1ccc(C(C)C)cc1 |  | inactive
O=C(O)c1cn(-c2ccc(F)cc2)c2cc(N3CCNCC3)c(F)cc2c1=O |  | inactive
CC(C)(Oc1ccc(CCNC(=O)c2ccc(Cl)cc2)cc1)C(=O)O | 25.6 µM (active) | 
O=c1[nH]c(=O)n([C@H]2CCCO2)cc1F |  | inactive
COc1cc(C)cc(O)c1 | 20.5 µM (active) | 
CN1[C@@H]2CC(OC(=O)[C@H](CO)c3ccccc3)C[C@H]1[C@@H]1O[C@@H]12 (stereo not given in full) |  | inactive
CC(C)=CCC/C(C)=C/COC=O |  | inactive
CCCCCCCCCCCCCOS(=O)(=O)O |  | inactive
C#C[C@]1(O)CC[C@H]2[C@@H]3CCC4=Cc5oncc5C[C@]4(C)[C@H]3CC[C@@]21C | 8.09 µM (active) | 
CC(=O)C=CC1=C(C)CCCC1(C)C | 0.716 µM (active) | 
CC(CN1c2ccccc2Sc2ccccc21)N(C)C (stereo not given) | 5.52 µM (active) | 
O=C=NC1CCC(CC2CCC(N=C=O)CC2)CC1 (stereo not given) |  | inactive
CC(C)OP(=O)(CP(=O)(OC(C)C)OC(C)C)OC(C)C | 7.59 µM (active) | 
Nc1cc([N+](=O)[O-])ccc1Cl |  | inactive
CC1(C)CCC(C)(C)c2cc(C(=O)Nc3ccc(C(=O)O)cc3)ccc21 | 53.9 µM (active) | 
CC(C)(C#N)c1cc(Cn2cncn2)cc(C(C)(C)C#N)c1 | 14.8 µM (active) | 
